Test results reported in ChEMBL document CHEMBL1961873, “Compounds: GSK PKIS; Assays: Nanosyn kinase panel” (2012).

What was measured:
[1] = molecular target: Serine/threonine-protein kinase pim-2 (Homo sapiens) (UniProt Q9P1W9); conditions: at 1 µM;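 also: each value is a mean of the inhibition measurements against the kinase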
[2] = molecular target: Serine/threonine-protein kinase pim-3 (Homo sapiens) (UniProt Q86V86); conditions: at 0.1 µM
[3] = molecular target: Serine/threonine-protein kinase pim-3 (Homo sapiens) (UniProt Q86V86); conditions: at 1 µM
[4] = molecular target: T1, MAP kinase-activated protein kinase 5 (Homo sapiens) (UniProt Q8IW41); conditions: at 0.1 µM
T1 sequence (whole entry): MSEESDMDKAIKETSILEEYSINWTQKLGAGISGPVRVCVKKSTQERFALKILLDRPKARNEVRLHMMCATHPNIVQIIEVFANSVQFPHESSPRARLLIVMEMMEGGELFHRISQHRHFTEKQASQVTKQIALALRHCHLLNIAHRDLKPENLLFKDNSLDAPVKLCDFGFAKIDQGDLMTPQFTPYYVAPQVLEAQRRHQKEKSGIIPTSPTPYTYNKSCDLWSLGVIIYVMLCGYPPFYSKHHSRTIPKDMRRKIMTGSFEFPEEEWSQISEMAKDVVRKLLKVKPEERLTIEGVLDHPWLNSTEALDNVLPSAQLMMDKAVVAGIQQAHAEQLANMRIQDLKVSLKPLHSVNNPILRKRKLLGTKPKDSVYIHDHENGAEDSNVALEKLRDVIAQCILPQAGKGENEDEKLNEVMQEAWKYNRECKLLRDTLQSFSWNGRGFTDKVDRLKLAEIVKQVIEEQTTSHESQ

[5] = molecular target: T1, MAP kinase-activated protein kinase 5 (Homo sapiens); conditions: at 1 µM
[6] = molecular target: Serine/threonine-protein kinase SIK1 (Homo sapiens) (UniProt P57059); conditions: at 0.1 µM
[7] = molecular target: Serine/threonine-protein kinase SIK1 (Homo sapiens) (UniProt P57059); conditions: at 1 µM
[8] = molecular target: Serine/threonine-protein kinase SIK2 (Homo sapiens) (UniProt Q9H0K1); conditions: at 0.1 µM
[9] = molecular target: Serine/threonine-protein kinase SIK2 (Homo sapiens) (UniProt Q9H0K1); conditions: at 1 µM
[10] = molecular target: T2, Serine/threonine-protein kinase TBK1 (Homo sapiens) (UniProt Q9UHD2); conditions: at 0.1 µM
T2 sequence (whole entry): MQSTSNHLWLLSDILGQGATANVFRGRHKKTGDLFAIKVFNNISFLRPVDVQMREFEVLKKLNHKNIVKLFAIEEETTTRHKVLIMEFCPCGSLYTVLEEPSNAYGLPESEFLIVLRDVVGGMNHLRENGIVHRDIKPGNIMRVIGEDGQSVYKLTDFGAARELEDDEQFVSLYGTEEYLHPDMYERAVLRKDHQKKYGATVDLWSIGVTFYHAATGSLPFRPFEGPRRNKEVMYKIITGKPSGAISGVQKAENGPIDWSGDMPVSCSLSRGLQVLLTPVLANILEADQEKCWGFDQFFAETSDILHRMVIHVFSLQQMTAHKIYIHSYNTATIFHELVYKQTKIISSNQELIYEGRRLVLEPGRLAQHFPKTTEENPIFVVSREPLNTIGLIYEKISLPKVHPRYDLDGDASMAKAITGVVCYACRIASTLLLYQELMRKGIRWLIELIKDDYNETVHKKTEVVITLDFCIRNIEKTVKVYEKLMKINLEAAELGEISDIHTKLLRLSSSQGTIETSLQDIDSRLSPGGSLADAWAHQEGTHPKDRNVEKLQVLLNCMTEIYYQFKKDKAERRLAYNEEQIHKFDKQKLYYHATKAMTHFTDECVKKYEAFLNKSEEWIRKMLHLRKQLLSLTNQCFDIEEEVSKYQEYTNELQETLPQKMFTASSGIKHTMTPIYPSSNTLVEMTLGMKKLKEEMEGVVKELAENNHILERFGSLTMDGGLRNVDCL

[11] = molecular target: T2, Serine/threonine-protein kinase TBK1 (Homo sapiens); conditions: at 1 µM
[12] = molecular target: T3, Testis-specific serine/threonine-protein kinase 1 (Homo sapiens) (UniProt Q9BXA7); conditions: at 0.1 µM
T3 sequence (whole entry): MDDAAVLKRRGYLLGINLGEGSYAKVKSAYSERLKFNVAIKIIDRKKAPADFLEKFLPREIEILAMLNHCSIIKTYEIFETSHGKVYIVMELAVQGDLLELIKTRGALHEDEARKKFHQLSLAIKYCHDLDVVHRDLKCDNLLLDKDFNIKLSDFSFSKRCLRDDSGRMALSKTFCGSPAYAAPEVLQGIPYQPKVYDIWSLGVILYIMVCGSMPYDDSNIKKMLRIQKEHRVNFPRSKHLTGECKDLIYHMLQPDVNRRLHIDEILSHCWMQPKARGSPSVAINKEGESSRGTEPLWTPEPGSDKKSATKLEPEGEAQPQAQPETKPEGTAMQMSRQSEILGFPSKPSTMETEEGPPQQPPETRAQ

[13] = molecular target: T3, Testis-specific serine/threonine-protein kinase 1 (Homo sapiens); conditions: at 1 µM
[14] = molecular target: T4, Testis-specific serine/threonine-protein kinase 2 (Homo sapiens) (UniProt Q96PF2); conditions: at 0.1 µM
T4 sequence (whole entry): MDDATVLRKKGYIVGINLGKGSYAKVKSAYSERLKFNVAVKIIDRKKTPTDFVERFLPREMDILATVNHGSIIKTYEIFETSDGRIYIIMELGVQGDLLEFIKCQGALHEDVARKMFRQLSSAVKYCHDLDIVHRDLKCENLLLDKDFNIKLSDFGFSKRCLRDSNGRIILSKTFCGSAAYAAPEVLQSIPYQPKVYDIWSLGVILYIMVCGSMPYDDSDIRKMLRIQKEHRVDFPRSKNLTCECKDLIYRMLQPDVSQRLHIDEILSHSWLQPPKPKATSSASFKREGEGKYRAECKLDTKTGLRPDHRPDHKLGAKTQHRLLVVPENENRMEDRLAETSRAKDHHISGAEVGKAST

[15] = molecular target: T4, Testis-specific serine/threonine-protein kinase 2 (Homo sapiens); conditions: at 1 µM
[16] = molecular target: Casein kinase I isoform alpha (Homo sapiens) (UniProt P48729); conditions: at 0.1 µM
[17] = molecular target: Casein kinase I isoform alpha (Homo sapiens) (UniProt P48729); conditions: at 1 µM
[18] = molecular target: Casein kinase I isoform gamma-1 (Homo sapiens) (UniProt Q9HCP0); conditions: at 0.1 µM
[19] = molecular target: Casein kinase I isoform gamma-1 (Homo sapiens) (UniProt Q9HCP0); conditions: at 1 µM
[20] = molecular target: Casein kinase I isoform gamma-2 (Homo sapiens) (UniProt P78368); conditions: at 0.1 µM;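 also: values are mean inhibition figures reported as part of the GSK PKIS dataset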
Sequence of Casein kinase I isoform gamma-2 (Homo sapiens) (P78368 whole entry, looked up, canonical isoform): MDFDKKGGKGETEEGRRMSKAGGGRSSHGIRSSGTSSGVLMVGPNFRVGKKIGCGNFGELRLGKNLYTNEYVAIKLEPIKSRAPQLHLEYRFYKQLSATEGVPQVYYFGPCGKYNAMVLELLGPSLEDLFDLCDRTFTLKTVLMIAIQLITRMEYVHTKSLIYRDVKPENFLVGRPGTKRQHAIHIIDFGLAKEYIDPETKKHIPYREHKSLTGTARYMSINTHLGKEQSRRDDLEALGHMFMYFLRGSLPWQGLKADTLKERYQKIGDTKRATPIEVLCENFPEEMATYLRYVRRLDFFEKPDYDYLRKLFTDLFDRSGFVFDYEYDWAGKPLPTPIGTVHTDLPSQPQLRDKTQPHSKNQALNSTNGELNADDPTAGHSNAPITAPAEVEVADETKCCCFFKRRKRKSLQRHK

Sequence of Serine/threonine-protein kinase pim-2 (Homo sapiens) (Q9P1W9 whole entry, looked up): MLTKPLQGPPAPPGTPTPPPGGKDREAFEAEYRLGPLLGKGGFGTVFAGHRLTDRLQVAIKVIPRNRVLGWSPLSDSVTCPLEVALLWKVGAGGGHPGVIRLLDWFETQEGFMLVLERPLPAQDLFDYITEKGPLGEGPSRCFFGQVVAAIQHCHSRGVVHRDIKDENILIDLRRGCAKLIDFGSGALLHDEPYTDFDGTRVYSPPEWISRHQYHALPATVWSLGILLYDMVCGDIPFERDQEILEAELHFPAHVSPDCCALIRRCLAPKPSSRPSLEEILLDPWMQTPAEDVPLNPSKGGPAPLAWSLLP
Sequence of Serine/threonine-protein kinase SIK2 (Homo sapiens) (Q9H0K1 whole entry, looked up): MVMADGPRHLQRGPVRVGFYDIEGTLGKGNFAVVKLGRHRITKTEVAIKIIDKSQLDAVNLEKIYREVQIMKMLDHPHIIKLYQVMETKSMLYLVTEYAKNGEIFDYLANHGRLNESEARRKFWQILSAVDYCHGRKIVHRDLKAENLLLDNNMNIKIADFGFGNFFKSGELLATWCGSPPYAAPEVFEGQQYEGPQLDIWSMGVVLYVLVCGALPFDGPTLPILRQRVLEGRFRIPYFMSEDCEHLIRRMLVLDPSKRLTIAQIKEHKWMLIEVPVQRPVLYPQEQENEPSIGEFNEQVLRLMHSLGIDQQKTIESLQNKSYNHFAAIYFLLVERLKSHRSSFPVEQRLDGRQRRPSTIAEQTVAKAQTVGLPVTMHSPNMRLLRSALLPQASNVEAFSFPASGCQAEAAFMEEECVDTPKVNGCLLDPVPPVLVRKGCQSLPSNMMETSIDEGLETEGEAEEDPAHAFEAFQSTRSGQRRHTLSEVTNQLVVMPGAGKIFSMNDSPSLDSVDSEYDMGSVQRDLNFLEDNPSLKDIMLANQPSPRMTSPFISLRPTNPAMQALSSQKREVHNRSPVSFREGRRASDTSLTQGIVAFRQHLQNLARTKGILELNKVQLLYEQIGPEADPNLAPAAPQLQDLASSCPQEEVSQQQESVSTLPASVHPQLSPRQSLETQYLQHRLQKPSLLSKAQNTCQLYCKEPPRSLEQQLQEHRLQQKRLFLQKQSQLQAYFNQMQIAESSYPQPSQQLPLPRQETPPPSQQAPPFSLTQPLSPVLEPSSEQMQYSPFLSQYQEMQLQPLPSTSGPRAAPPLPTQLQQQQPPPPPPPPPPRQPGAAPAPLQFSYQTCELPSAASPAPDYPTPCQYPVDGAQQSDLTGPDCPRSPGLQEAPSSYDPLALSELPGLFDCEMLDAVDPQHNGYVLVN
Sequence of Casein kinase I isoform gamma-1 (Homo sapiens) (Q9HCP0 whole entry, looked up, canonical isoform): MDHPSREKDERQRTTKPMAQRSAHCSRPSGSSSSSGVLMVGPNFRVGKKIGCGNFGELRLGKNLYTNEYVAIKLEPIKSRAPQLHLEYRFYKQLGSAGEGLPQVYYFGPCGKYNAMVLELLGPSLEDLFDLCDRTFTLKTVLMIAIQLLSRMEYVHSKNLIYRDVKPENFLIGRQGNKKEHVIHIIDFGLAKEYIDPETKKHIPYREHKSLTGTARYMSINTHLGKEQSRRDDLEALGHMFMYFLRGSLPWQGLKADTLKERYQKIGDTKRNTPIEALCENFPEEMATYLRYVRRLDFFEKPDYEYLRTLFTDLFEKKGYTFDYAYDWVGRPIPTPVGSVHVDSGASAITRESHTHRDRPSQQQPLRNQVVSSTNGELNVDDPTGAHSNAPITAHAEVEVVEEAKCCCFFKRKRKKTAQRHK
Sequence of Serine/threonine-protein kinase SIK1 (Homo sapiens) (P57059 whole entry): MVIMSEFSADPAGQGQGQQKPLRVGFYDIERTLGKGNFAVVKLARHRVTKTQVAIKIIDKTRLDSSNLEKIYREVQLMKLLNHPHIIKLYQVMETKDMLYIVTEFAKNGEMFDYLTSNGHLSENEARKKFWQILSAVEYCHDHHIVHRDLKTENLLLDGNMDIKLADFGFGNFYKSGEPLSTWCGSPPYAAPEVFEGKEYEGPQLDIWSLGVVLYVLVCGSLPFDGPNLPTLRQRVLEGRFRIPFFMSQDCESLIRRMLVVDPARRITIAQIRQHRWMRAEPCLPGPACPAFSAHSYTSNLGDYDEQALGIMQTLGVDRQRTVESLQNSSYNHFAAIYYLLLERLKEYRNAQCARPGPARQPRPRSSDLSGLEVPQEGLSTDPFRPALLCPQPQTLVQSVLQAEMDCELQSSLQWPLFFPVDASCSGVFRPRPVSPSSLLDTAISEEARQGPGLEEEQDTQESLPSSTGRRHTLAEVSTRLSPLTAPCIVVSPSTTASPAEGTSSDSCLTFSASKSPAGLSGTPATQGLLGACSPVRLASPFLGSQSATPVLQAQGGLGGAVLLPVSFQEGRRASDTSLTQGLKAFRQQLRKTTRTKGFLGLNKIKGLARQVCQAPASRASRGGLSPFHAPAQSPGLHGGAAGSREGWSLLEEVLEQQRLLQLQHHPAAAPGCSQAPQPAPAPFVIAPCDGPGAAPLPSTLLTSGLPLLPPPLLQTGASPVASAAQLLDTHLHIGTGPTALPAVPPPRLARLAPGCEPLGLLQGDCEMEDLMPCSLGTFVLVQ
Sequence of Casein kinase I isoform alpha (Homo sapiens) (P48729 2-337 limits assumed): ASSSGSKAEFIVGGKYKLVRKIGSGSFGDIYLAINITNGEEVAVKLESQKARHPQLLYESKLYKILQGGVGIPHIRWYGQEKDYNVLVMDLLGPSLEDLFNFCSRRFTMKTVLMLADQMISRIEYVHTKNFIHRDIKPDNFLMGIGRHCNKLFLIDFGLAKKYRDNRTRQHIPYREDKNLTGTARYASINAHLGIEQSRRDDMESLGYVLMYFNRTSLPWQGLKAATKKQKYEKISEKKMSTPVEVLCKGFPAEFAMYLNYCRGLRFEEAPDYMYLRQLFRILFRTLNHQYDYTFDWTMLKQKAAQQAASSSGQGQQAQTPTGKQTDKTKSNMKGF

Compound	inhibition [1]	inhibition [2]	inhibition [3]	inhibition [4]	inhibition [5]	inhibition [6]	inhibition [7]	inhibition [8]	inhibition [9]	inhibition [10]	inhibition [11]	inhibition [12]	inhibition [13]	inhibition [14]	inhibition [15]	inhibition [16]	inhibition [17]	inhibition [18]	inhibition [19]	inhibition [20]
CN1CCN(C(=O)c2ccc(NC(=O)Nc3ccc(N(C)c4ccnc(Nc5ccc(CS(C)(=O)=O)cc5)n4)cc3)cc2)CC1	-0.35%	0.13%	2.14%	1.17%	1.29%	3.16%	17.6%	-0.55%	17.4%	2.62%	12.6%	0.02%	1.8%	0.71%	0.35%	0.51%	2.95%	1.88%	2.79%	1.94%
COc1ccc2ncnc(Nc3ccc(OCc4ccccc4)cc3)c2c1	0.96%	0.32%	0.59%	0.99%	1.13%	1.08%	5.56%	3.18%	3.43%	1.67%	1.27%	1.95%	3.16%	0.6%	2.34%	6.26%	8.76%	1.48%	2.76%	1.66%
Cc1ccc2c(c1)/C(=N/Nc1ccc(S(N)(=O)=O)cc1)C(=O)N2	1.85%	-0.58%	-0.92%	0.02%	-2.03%	1.14%	1.4%	-5.87%	10.4%	-2.1%	6.6%	-0.94%	0.43%	-0.24%	-1.16%	0.07%	-0.4%	0.78%	1.26%	0.31%
CN(C)C(=O)O[C@@H]1CN[C@@H](C#Cc2cc3ncnc(Nc4ccc(OCc5cccc(F)c5)c(Cl)c4)c3s2)C1	0.58%	-0.21%	-1.29%	-0.43%	-2.16%	0.03%	3.96%	-0.41%	10.1%	4.03%	2.9%	-0.67%	-0.36%	-0.92%	-1.41%	9.15%	6.58%	2%	6.01%	1.45%
NC(=O)c1sc(-n2cnc3ccccc32)cc1OCc1ccccc1Br	0.78%	-1.03%	3.81%	1.15%	0.91%	4.47%	13.6%	3.55%	9.83%	0.38%	2.68%	3.19%	4.53%	0.6%	1.24%	2.22%	7.23%	3.55%	5.15%	3.34%
Cc1ccc2c(-c3ccnc(Nc4cccc(C(F)(F)F)c4)n3)c(-c3ccccc3)nn2n1	-0.7%	0.5%	1.85%	1.8%	1.94%	6.3%	15.8%	1.03%	9.81%	3.23%	4.86%	3.88%	4.11%	1.4%	2.15%	15.3%	59.2%	5%	14%	3.82%
COc1cc(Nc2nccc(-c3cnn4ncccc34)n2)cc(OC)c1	6.78%	4.42%	10.6%	0.14%	1.55%	8.12%	32.3%	3.15%	39.1%	3.49%	33.2%	3.46%	16.9%	0.24%	0.16%	11.9%	45.4%	2.54%	19.9%	3.83%
C[C@@H](Oc1cc(-n2cnc3ccc(OC[C@@H](O)CO)cc32)sc1C(N)=O)c1ccccc1Cl	1.97%	2.99%	22.2%	-0.57%	-0.59%	-2.64%	6.54%	4.2%	10.6%	0.21%	-0.29%	0.57%	1.14%	-0.99%	0.82%	2.6%	3.43%	-1.5%	2.39%	-1.3%
c1ccc(Cc2nc3ccc(Nc4ncnc5ccccc45)cc3[nH]2)cc1	0.02%	0.69%	3.67%	1.42%	1.52%	3.13%	5.43%	2.47%	7.91%	3.57%	5.54%	0.97%	2.75%	-0.59%	4.11%	8.25%	7.49%	2.6%	6.23%	2.94%
Nc1ccc(C#Cc2cncnc2Nc2ccc(OCc3cccc(F)c3)c(Cl)c2)cc1	0.51%	-0.08%	1.14%	1.7%	0.75%	5.15%	2.18%	-0.99%	5.08%	2.5%	3.55%	2.73%	2.62%	1.11%	0.95%	3.47%	2.49%	2.52%	2.66%	1.58%
Cc1nc(-c2ccccc2)n2nc(NCCCN3CCOCC3)ncc12	0.05%	-0.2%	1.5%	0.74%	0.74%	3.53%	5.24%	-0.49%	4.81%	1.18%	6.52%	0.26%	3.44%	0.32%	0.77%	1.74%	8.04%	2.06%	2.66%	2.09%
COC(=O)c1ccc2c(c1)C(=Cc1cc(Br)c(O)c(Br)c1)C(=O)N2	53.2%	18.4%	64.3%	0.85%	2.43%	8.54%	14.4%	3.66%	9.93%	1.23%	6.58%	3.53%	5.53%	-0.06%	1.17%	1.76%	6.74%	3.99%	6.68%	4.6%
CCS(=O)(=O)c1ccc(OC)c(Nc2nccc(N(C)c3ccc4c(C)n[nH]c4c3)n2)c1	0.56%	-0.02%	0.25%	1.5%	1.32%	3.91%	23.5%	-0.54%	7.47%	2.62%	4.2%	4.59%	5.05%	1.98%	1.88%	2.29%	1.04%	4.4%	4.99%	3.88%
